These results are taken from PubChem BioAssay (EPA / NIEHS).

The structures appear in SMILES notation. Records with an inconclusive call do not appear. Activity calls are given as the source filed them. Rule for the calls, unless noted: active = hit-call score of the fitted dose curve at least 0.9, where 1 is the maximum; inconclusive = response in the unintended direction; inactive = score below 0.9.

Assay [1] deals with Estrogen receptor (Homo sapiens) (UniProt P03372). The assay can be described thus: CCTE_Deisenroth_AIME_384WELL_LUC_Inactive: CCTE's 384-well Estrogen Receptor Transactivation Assay without AIME metabolic competence (ERTA luciferase; metabolism negative), Deisenroth Lab (AID 2284038).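 Note: VM7Luc4E2 breast cells given medium preincubated 2 h with S9-free microspheres; hits raise estrogen receptor luciferase signal so potencies reflect agonists.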 The method, boiled down:
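VM7Luc4E2 ER transactivation, luciferase bioluminescence after 24 h, using medium pre-incubated 2 h with S9-free alginate microspheres. Concentrations 0.002–200 uM; gain of signal fitted relative to 17beta-estradiol.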

A short description of assay [2]: CCTE_Shafer_MEA_dev_active_electrodes_number: CCTE's Neural Network Formation Assay for Number of Active Electrodes, Shafer Lab (AID 2284040). The method, boiled down: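 Counts electrodes per well firing at least 5 spikes/min, recorded on days 5, 7, 9 and 12 in rat cortical cultures dosed continuously from plating (treatment refreshed DIV 5, 9). Value is the area under the curve over recordings, fitted downward relative to DMSO.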

Assay [3] is described as follows: CCTE_Shafer_MEA_dev_burst_rate: CCTE's Neural Network Formation Assay for Burst Rate, Shafer Lab (AID 2284042; active = hit-call score of the fitted dose curve at least 0.9, where 1 is the maximum; inactive = score below 0.9). A digest of the protocol:
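Cells plated, treated day 0; recorded DIV 5, 7, 9, 12; fed and re-treated DIV 5, 9. Endpoint: bursts per recording time, active-electrode well mean, trapezoidal AUC, fitted in decreasing direction against DMSO baseline.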

Assay [4] is described as follows: CCTE_Shafer_MEA_dev_bursting_electrodes_number: CCTE's Neural Network Formation Assay for Number of Bursting Electrodes, Shafer Lab (AID 2284043). The method, boiled down:
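Rat cortical primary neurons, 48-well MEA, 16 electrodes/well; dosing DIV 0–12, re-dosed with full media change DIV 5, 9. Recordings DIV 5/7/9/12, AxIS adaptive spike detector; bursting electrode = ≥1 burst/2 min. AUC across days; loss of signal vs DMSO.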

Assay [5] is described as follows: CCTE_Shafer_MEA_dev_per_burst_interspike_interval: CCTE's Neural Network Formation Assay for Burst Interspike Interval, Shafer Lab (AID 2284044; active = hit-call score of the fitted dose curve at least 0.9, where 1 is the maximum; inactive = score below 0.9). The method, boiled down:
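Readout is the average time between spikes inside single-electrode bursts, taken as a well mean across bursting electrodes. Cortical neurons from rat developed networks on MEA plates under continuous 12-day exposure; recordings on days 5, 7, 9 and 12 were integrated by trapezoidal AUC.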

A short description of assay [6]: CCTE_Shafer_MEA_dev_burst_duration_mean: CCTE's Neural Network Formation Assay for Mean Burst Duration, Shafer Lab (AID 2284045; active = hit-call score of the fitted dose curve at least 0.9, where 1 is the maximum; inactive = score below 0.9). A digest of the protocol:
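Rat cortical cultures, 1.5 x 10^5 cells/well with laminin drop; continuous dosing days 0–12, media plus treatment refreshed DIV 5, 9. AxIS adaptive spike detection; mean single-electrode burst duration, AUC over four recordings, negative direction vs DMSO.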

Assay [7] is described as follows: CCTE_Shafer_MEA_dev_interburst_interval_mean: CCTE's Neural Network Formation Assay for Mean Interburst Interval, Shafer Lab (AID 2284046; active = hit-call score of the fitted dose curve at least 0.9, where 1 is the maximum; inactive = score below 0.9;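 note: curve fitted for decrease in interburst interval relative to DMSO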). The method, boiled down: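 Developing rat cortical networks on 48-well MEAs receive compound from the day of plating. Burst intervals from each active electrode are averaged per well, and AUC over the recording days is fitted in the negative direction against DMSO.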

Assay [8] is described as follows: CCTE_Shafer_MEA_dev_inter_network_spike_interval_mean: CCTE's Neural Network Formation Assay for Mean Inter-network Spike Interval, Shafer Lab (AID 2284047; active = hit-call score of the fitted dose curve at least 0.9, where 1 is the maximum; inactive = score below 0.9). A digest of the protocol:
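Rat cortical cultures, 1.5 x 10^5 cells/well on 48-well MEA plates; continuous exposure days 0–12, medium and compound refreshed DIV 5, 9. Mean time between consecutive network-spike peaks; AUC across DIV 5/7/9/12; DMSO baseline, negative fitting direction.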

The nature of assay [9]: CCTE_Shafer_MEA_dev_network_spike_number: CCTE's Neural Network Formation Assay for Number of Network Spikes, Shafer Lab (AID 2284048; active = hit-call score of the fitted dose curve at least 0.9, where 1 is the maximum; inactive = score below 0.9). A digest of the protocol:
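Rat cortical primary cultures on 48-well MEA (16 electrodes/well); continuous exposure DIV 0–12, full medium and treatment exchange DIV 5, 9. Readout: network spike count, AxIS adaptive detection, recordings DIV 5/7/9/12 collapsed to AUC; loss-of-signal fit, DMSO baseline.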

A short description of assay [10]: CCTE_Shafer_MEA_dev_network_spike_peak: CCTE's Neural Network Formation Assay for Mean Number of Electrodes in Network Spike, Shafer Lab (AID 2284049; active = hit-call score of the fitted dose curve at least 0.9, where 1 is the maximum; inactive = score below 0.9). The method, boiled down:
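Network-spike peak electrode count from recordings on days 5, 7, 9 and 12 was combined as trapezoidal area under the curve. Rat cortical cultures were treated continuously from plating, with compound renewed at each feed (DIV 5, 9); fits versus DMSO.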

The nature of assay [11]: CCTE_Shafer_MEA_dev_network_spike_duration_std: CCTE's Neural Network Formation Assay for Standard Deviation of Network Spike Duration, Shafer Lab (AID 2284052; active = hit-call score of the fitted dose curve at least 0.9, where 1 is the maximum; inactive = score below 0.9;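 note: area under curve of spike duration SD across recording days 5 to 12; hits are decreases in network spike duration SD versus DMSO vehicle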). The method, boiled down:
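Read-out is the trapezoidal area-under-the-curve across recordings made on days 5, 7, 9 and 12, fitted in the negative direction against DMSO baseline. Neurons were primary rat cortical cells treated from day 0, with treatment renewed at each feed.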

Assay [12] is described as follows: CCTE_Shafer_MEA_dev_per_network_spike_spike_number_mean: CCTE's Neural Network Formation Assay for Mean Number of Spikes in a Network Spike, Shafer Lab (AID 2284053; active = hit-call score of the fitted dose curve at least 0.9, where 1 is the maximum; inactive = score below 0.9). A digest of the protocol:
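Continuous twelve-day exposure of developing rat cortical networks grown over 16 microelectrodes per well; spontaneous firing is captured at four time points, and the per-network-spike spike number is integrated over development by trapezoidal AUC.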

Assay [13] can be described thus: CCTE_Shafer_MEA_dev_per_network_spike_spike_percent: CCTE's Neural Network Formation Assay for Percent of Spikes in a Network Spike, Shafer Lab (AID 2284054; active = hit-call score of the fitted dose curve at least 0.9, where 1 is the maximum; inactive = score below 0.9). A digest of the protocol:
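Read-out: percent of spikes falling in a 0.05 s window at network-spike peak, from spontaneous MEA recordings on days 5, 7, 9 and 12; trapezoidal AUC; loss of signal versus DMSO. Rat cortical cultures, compound present throughout.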

Assay [14] in a line: CCTE_Shafer_MEA_dev_LDH: CCTE's Lactate Dehydrogenase Assay for Cytotoxicity in the Neural Network Formation Assay, Shafer Lab (AID 2284068).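 Note: exposure for twelve days from plating with re-dosing on DIV 5 and 9.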 A digest of the protocol: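 Cytotoxicity companion to network-formation recordings: rat cortical neurons received compound over 12 days of development, re-dosed at DIV 5 and 9 feeds. Viability was inferred from LDH enzyme activity relative to DMSO.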

For the next assay, the system named is DIO2 (gene 1734). The assay can be described thus: CCTE_GLTED_hDIO2: CCTE's human Deiodinase 2 (DIO2) Inhibition Assay, Great Lakes Toxicology and Ecology Division (GLTED) Lab (AID 2284050). The method, boiled down:
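Inhibition is judged by reduced iodide release: uninhibited human DIO2 frees iodide from substrate over 3 h, measured afterward by Sandell-Kolthoff colorimetry. Iodinated chemicals or nitrite, iron and thiocyanate may interfere.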

In the next assay the test system is DIO3 (gene 1735). The assay can be described thus: CCTE_GLTED_hDIO3: CCTE's human Deiodinase 3 (DIO3) Inhibition Assay, Great Lakes Toxicology and Ecology Division (GLTED) Lab (AID 2284055).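 Note: potency is for inhibition seen as loss of released iodide signal.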 A digest of the protocol: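 Human type 3 deiodinase, expressed via adenovirus system, was exposed to test chemicals for 3 hours in a cell-free format. Released iodide was then determined spectrophotometrically by Sandell-Kolthoff; plates ran in triplicate.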

Assay [15] is described as follows: CCTE_Shafer_MEA_acute_AB: CCTE's Alamar Blue Assay for Cytotoxicity in the Neural Acute Assay, Shafer Lab (AID 2284069).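 Note: active compounds lower the viability signal compared with DMSO wells.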 A digest of the protocol:
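Metabolic activity in chemically exposed rat cortical neurons (MEA cultures, day 13/15 post-plating) measured via CellTiter Blue resazurin reduction, 544/590 nm fluorescence; fitted relative to DMSO, with signal loss indicating reduced viability.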
Background: The colour change of resazurin is a common sign of viable cells or microbes.

Estrogen receptor (Homo sapiens), sequence (P03372 whole entry, looked up): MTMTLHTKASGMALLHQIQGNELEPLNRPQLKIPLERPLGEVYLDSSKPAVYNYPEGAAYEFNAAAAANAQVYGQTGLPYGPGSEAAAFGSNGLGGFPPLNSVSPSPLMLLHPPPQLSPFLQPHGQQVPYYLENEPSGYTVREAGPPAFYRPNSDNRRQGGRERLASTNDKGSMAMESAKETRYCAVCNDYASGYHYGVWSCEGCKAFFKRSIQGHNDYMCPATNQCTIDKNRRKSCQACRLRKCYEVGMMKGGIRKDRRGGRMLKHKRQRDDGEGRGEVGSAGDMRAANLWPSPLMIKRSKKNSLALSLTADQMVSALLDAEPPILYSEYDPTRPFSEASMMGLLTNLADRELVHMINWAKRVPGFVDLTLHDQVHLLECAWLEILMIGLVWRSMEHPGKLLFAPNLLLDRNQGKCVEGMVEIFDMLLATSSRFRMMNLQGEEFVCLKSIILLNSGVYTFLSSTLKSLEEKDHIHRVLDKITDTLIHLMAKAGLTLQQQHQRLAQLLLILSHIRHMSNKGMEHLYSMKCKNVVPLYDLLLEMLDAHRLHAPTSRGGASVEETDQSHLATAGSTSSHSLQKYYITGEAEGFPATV

Regarding `CCCCC(CC)CCC(CC(C)C)OS(=O)(=O)O` (stereo unspecified), the molecule was classed as inactive in assay [1].
As for `Cc1ccc(C(C)c2ccc(C)c(C)c2)cc1C`, the molecule was called inactive in assay [1].
Regarding `c1ccc2c(c1)ccc1cc3c(ccc4ccccc43)cc12`, the call in [1], in assay [2], in assay [3], in assay [4], in [5] and in [6] was inactive. Further, the molecule was classed as inactive in [7], in assay [8], in [9], in assay [10], in [11] and in [12]. In addition, the outcome in assay [13] and in assay [14] was inactive.
Broadly, the AC50 is the midpoint of the concentration-response curve, whichever way the signal moves. For the molecule `O=S1(=O)OC(c2ccc(O)cc2)(c2ccc(O)cc2)c2ccccc21`, the molecule was classed as inactive in [1]. For the same molecule, the concentration at half-maximal activity (AC50) with DIO2 (gene 1734) and in the assay with DIO3 (gene 1735) was 100 µM (active) in each case.
`C=CC(=O)NC(C)(C)CS(=O)(=O)O`: the molecule was called inactive in assay [1].
Consider `CC1=NN(c2cc(S(=O)(=O)O)ccc2Cl)C(=O)C1N=Nc1ccccc1` (stereo unspecified), for which, in [1], the outcome was inactive.
Still for that read-out and setting: the value for `CCCCC/C=C\CCC=O` was “inactive”; that for `OC1CCCC1` was “inactive”; that for `CC(=O)OC(C)C` was “inactive”.
Still for that read-out and setting: then `CCOC(=O)CC`, with “inactive”.
For the molecule `O=C(C=Cc1ccccc1)OCc1ccccc1`, the AC50 in [1] is 26.3 µM (active); in the assay on DIO2 (gene 1734), 14.6 µM (active); in the assay on DIO3 (gene 1735) it was 5.5 µM (active).
For `CCCCCCCCCCOS(=O)(=O)O`, the outcome in [1] was inactive.
The same measure, in the same setting: then `NC(CO)(CO)CO`, with “inactive”; and `O=C(c1ccccc1)C1CCC1`, with “inactive”; and `CCCCCc1ccc(Cl)cc1`, with “inactive”.
On the same count and under the same terms, the value for `O=C1C(N(CO)C(=O)NCO)N(CO)C(=O)N1CO` (stereo unspecified) was “inactive”.
For the molecule `O=C(C(Cl)Cl)N1CCOC12CCCCC2`, the molecule was classed as inactive in assay [1].
Take `O=S(=O)(O)c1ccccc1C=Cc1ccc(-c2ccc(C=Cc3ccccc3S(=O)(=O)O)cc2)cc1`: the call (in assay [1]; in the assay with DIO2 (gene 1734)) was inactive. Further, the AC50 in the assay on DIO3 (gene 1735) was 100 µM (active).
For the molecule `O=c1cc(-c2ccccc2)oc2ccccc12`, the molecule was called inactive in assay [1].
The same measure, in the same setting: the value for `C=C1C2CCC(C2)C1(C)C` (stereo unspecified) was “inactive”.
As to `O=C1CCCC1`, the molecule was called inactive in assay [1].
In the case of `Nc1ccc(N)c(Cl)c1`, in assay [15], the call was inactive.
